Screening results as filed in PubChem BioAssay.
Pf apPOL block: Pf-apPOL inhibitors, biochemical, fluorescence | Plasmodium falciparum apicoplast DNA polymerase (apPOL) | Recombinant Pf-apPOL, molecular beacon fluorescence, 1.5 h | inhibition, % at 10 µM | 210,000 tested, 0.25% active | AID 1794808, 2022
mHTT CaM bind: mutant huntingtin-calmodulin interaction inhibitors – biochemical, AlphaScreen, primary screen; inhibition, % at 15 µM; P42858; AlphaScreen His-mHTT/GST-CaM binding, luminescence; 190,000 tested, 3.6% active;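 also: 0% = both proteins with DMSO and 100% = one protein alone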
* hit, by the source's call; i = inactive; x = no result shown. Hits are enriched below; roughly 3.5% of the tested compounds scored in any of these assays. Rule as the data show it: active = inhibition above about 50%; inactive = the rest.

SMILES	Pf apPOL block	mHTT CaM bind
CCC(C)NC(=O)c1sc2ncn(CC(=O)Nc3cccc(C(F)(F)F)c3)c(=O)c2c1C (centres undefined)	-0.1	99.0*
O=C1CCC=C1CSc1ccccc1	x	-7.5
C[C@H]1[C@@H]2C[C@H]([C@H]3CCCCN31)[C@H](OC(=O)NCc1ccc(Cl)cc1)C2	-7.5	53.0*
CCN1C(=Cc2c3ccccc3cc[n+]2CC)C=Cc2ccccc21	0.1	63.0*
CCNc1cc(N2CCCC(CCC(=O)Nc3cc(C)ccc3OC)C2)ncn1 (centres undefined)	1.2	55.5*
Cc1cccc(CNC(=O)c2nn(C)c3c2CN(C(=O)C2CCC2)CC3)c1	-9.6	36.8
O=C1c2ccccc2-c2onc3ccc(Nc4ccccc4)c1c23	1.1	43.0
Cn1c2ccc(Br)cc2c2nnc(SCC(=O)N=C3NC(=O)CS3)nc21	4.9	23.0
CC(C(=O)NC1CCCCC1)C1CCN(S(=O)(=O)c2ccc(Cl)s2)CC1 (centres undefined)	-3.7	-9.4
OC(COC12CC3CC(CC(C3)C1)C2)CN1CCN(c2cccc(C(F)(F)F)c2)CC1 (centres undefined)	-8.3	25.5
COc1ccc(N2CCN(C(=O)CN(C)S(=O)(=O)c3ccc(Cl)cc3)CC2)cc1	88.7*	16.8
CC1CCN(c2nccc(C(=O)N3CCN(c4cccc(Cl)c4)CC3)n2)CC1	-1.6	11.4
COc1ccc(C=C2Oc3c(ccc4c3CN(Cc3ccncc3)CO4)C2=O)c(OC)c1	-25.6	48.8
CCOc1cc(/C=C2\C(=O)NN(c3ccc(C)c(C)c3)C2=O)cc(Cl)c1OCC	-2.0	63.0*
O=C(c1ccccn1)N1CCCC(c2nc(-c3ccc(F)cc3)n[nH]2)C1 (centres undefined)	5.6	11.6
O=[N+]([O-])c1cccc2c1NC(c1cccc(Cl)c1Cl)C1CC=CC21 (centres undefined)	-2.8	73.0*
COc1cccc(C2CC(C(F)(F)F)n3ncc(C(=O)NCc4ccc(F)cc4)c3N2)c1 (centres undefined)	-7.2	63.6*
O=C(NCc1ccccc1Cl)C(=O)NCc1c(F)cccc1F	-1.1	-2.7
COC[C@@H]1CCCN1c1ccc2c(c1)O[C@@H](COCc1ccccc1)CN([C@H](C)c1ccccc1)S2(=O)=O	-6.7	1.3
COc1ccc(NC(=O)/C(C#N)=C/c2cc(C)n(-c3ccc(F)cc3)c2C)cc1	0.0	1.0
O=[N+]([O-])C(=C1SCCS1)C(=C(Cl)Cl)N1CCOCC1	-5.6	19.0
CCN(CC)C(=O)c1nn(-c2ccccc2OC)c(=O)c2ccccc12	-0.1	-12.0
Cc1cc(Br)cc(C)c1NC(=O)c1cccc(F)c1	2.1	-12.3
CC(=O)N1CCC2(CC1)N=C(c1ccccc1O)CC(c1ccccc1O)N2 (centres undefined)	-1.4	47.4
N#C/C(=C\c1ccc(Sc2nc3ccccc3[nH]2)o1)c1nc2ccccc2[nH]1	-5.9	100.3*
SMILES	Pf apPOL block	mHTT CaM bind
CCN(CCCNC(=O)CCS(=O)(=O)Cc1ccccc1C)c1cccc(C)c1	-18.1	34.0
CCN1CCc2c(c(CN(C)C(=O)C(C)C)nn2-c2ccc(C)cc2)C1	-6.4	4.8
O=C(Nc1c(C(=O)NCCc2ccccc2)cnn1-c1ccccc1)c1ccccc1F	-3.0	9.5
CC(C)(C)[C@H]1CCC(=O)N([C@H](CSc2ccccc2)Cc2ccccc2)CC1	-5.8	5.8
COc1cc2c(cc1OC)C(COc1ccccc1OC)N(C(=O)C(C)C)CC2 (centres undefined)	0.3	8.7
Cc1ccc(Cn2cnc3c(-c4cccc(F)c4)csc3c2=O)cc1	1.2	-25.1
COc1ccc(C2CCCN2C(=O)Nc2cc(Cl)ccc2C)cc1 (centres undefined)	-0.4	-12.7
CCOC(=O)NN=Cc1sc2ccccc2c1C	-7.1	x
CC(C)Cn1c(C2CCN(C(=O)c3ccncc3)C2)nc2ccncc21 (centres undefined)	5.5	-0.3
O=C(SCc1c(F)cccc1Cl)c1cnn(-c2ccc(Cl)cc2)c1C(F)(F)F	-20.8	x
COc1cc(C(=O)NCCC(=O)N2CCC3(CC2)OCCO3)cc(OC)c1OC	-2.6	-1.0
Cc1cc(C(=O)O[C@H]2[C@H](Cc3ccccc3)NS(=O)(=O)[C@H]3C[C@@H]4C=C[C@]23O4)ccc1[N+](=O)[O-]	-7.5	16.8
CCCCN1C(=O)c2ccccc2CC1(C)C(=O)NCc1ccc(OC)cc1 (centres undefined)	0.0	-5.2
Cc1cccc(-n2nc(C)c3sc(N4CCCN(C(=O)C5CCCCC5)CC4)nc32)c1	-0.5	67.8*
O=[N+]([O-])c1c(C(Cl)Cl)nn(-c2ccccc2)c1N1CCCC1	-0.6	54.0*
Cc1ccc(C(=O)N2CCN(S(=O)(=O)c3ccc(C)cc3)C2c2ccc(N(C)C)cc2)cc1 (centres undefined)	1.4	50.0*
Cc1cc(Br)cc2c1NC(=O)C2(O)N1CCOCC1 (centres undefined)	-2.2	-5.0
COC(=O)c1cccc(NC(=O)N2CCC3(CC2)Nc2cc(F)ccc2-n2cccc23)c1	-3.3	52.8*
Cc1nc(Nc2ccc(F)cn2)sc1C(=O)N1CCN(c2ccccc2)CC1	-9.8	67.5*
C=CCN1C(=O)C(O)(CC(=O)c2ccc(OC)c([N+](=O)[O-])c2)c2ccccc21 (centres undefined)	-1.3	14.6
Cn1c(N2CCCCC2)nc2c1c(=O)n(Cc1ccc(Cl)c(Cl)c1)c(=O)n2C	-0.9	-1.0
OCCN=Cc1c(O)n(-c2c(Cl)cccc2Cl)c2ccccc12	-0.8	85.0*
Cc1cc(O)c2c(c1)OC(=Cc1ccccc1)C2=O	-15.1	53.0*
COc1ccc(C(c2c(C)[nH][nH]c2=O)C(C#N)C#N)cc1 (centres undefined)	-1.4	-2.0
Cc1ccc(OCC(=O)Nc2ccc(C(C)C)cc2)cc1	-1.2	-15.0
SMILES	Pf apPOL block	mHTT CaM bind
O=C(CCCCN1C(=O)c2cccc([N+](=O)[O-])c2C1=O)Nc1ncccn1	0.6	22.0
Cc1cc(C)nc(N=C(N)N2CCC(C)CC2)n1	0.8	-4.0
CCN(CC)c1ccc(N=Cc2ccc(O)cc2)cc1	-8.1	86.0*
C[C@@H]1CC=C[C@H]2[C@H]1C(=O)N(Cc1ccccc1)[C@H]2c1ccc(-c2ccc(F)cc2)cc1F	-2.0	-3.7
Cc1nc2c(C(=O)N3CCCCC3)cnn2c(C)c1Cc1ccc(Cl)cc1	1.6	100.0*
O=[N+]([O-])c1cc(Br)c(O)c(/C=C/c2ccc3cccc(O)c3n2)c1	-11.3	82.8*
CCCNc1ccc(-c2nc(-c3ccc(C)cc3)no2)cn1	1.0	-7.1
CCc1nccn1CC1CCN(C(=O)C(C)(C)C)CC1	-5.3	-6.8
CN1C(=O)CCC2(CNC(=O)c3n[nH]c4ccccc34)CCCC12 (centres undefined)	-2.3	0.4
CC(=O)Nc1ccc(S(=O)(=O)Nc2ccc(C)cc2[N+](=O)[O-])cc1	0.1	50.7*
CCOc1ccc(-n2c(SCC(=O)Nc3ccccc3)nc3c(c2=O)SCC3)cc1	-2.6	7.0
O=[N+]([O-])c1ccc(N2CCCC2)cc1Sc1nnnn1-c1ccccc1	-5.0	-1.2
Cc1nnc2n(-c3ccccc3)c(=O)c3c4c(sc3n12)CCCC4C (centres undefined)	-1.6	0.8
Cc1ccc(-c2cc(C(=O)N3CCCCCC3)ccn2)s1	-5.4	3.7
Cn1nc(C(=O)NCc2ccccc2)c2c1CCN(C(=O)COc1ccccc1)C2	-8.8	56.0*
CCN(Cc1ccccc1)S(=O)(=O)c1ccc(C(=O)Nc2nnc(CSC)o2)cc1	-12.8	12.0
COc1ccc(N2CCN(CC(O)COCC34CC5CC(CC(C5)C3)C4)CC2)cc1 (centres undefined)	-7.1	70.0*
